Laboratory results from PubChem BioAssay (Tox21).
Inconclusive results are not listed. The source made the active and inactive calls. Unless noted, the call rests on the fitted dose curve; in most records, active means well fitted curve in the direction sought with a large enough effect in the repeat runs; inconclusive means weak or mixed curves; inactive means no such curve, though single readings can be large; an effect the other way counts as inactive or inconclusive.

How the values were obtained:
[1] = target: Progesterone receptor (Homo sapiens) (UniProt P06401); assay: qHTS assay to identify small molecule agonists of the progesterone receptor (PR) signaling pathway (AID 1346784; calls by dose curve; further: nearly all actives have a fitted effect of over 30% in size; further: potency means the concentration at half of the fitted maximal effect)
Procedure, shortened: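 Seed PR-UAS-bla HEK 293T cells (2% charcoal-stripped FBS), incubate 6 hr at 37C; add compounds in DMSO, 16 hr at 37C; add LiveBLAzer B/G substrate, 2 hr RT; read fluorescence intensity.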

[2] = target: Progesterone receptor (Homo sapiens) (UniProt P06401); assay: qHTS assay to identify small molecule antagonists of the progesterone receptor (PR) signaling pathway (AID 1346795; active means well fitted inhibition curve with a large enough effect in the signal ratio in the repeat runs, not every such curve was filed as active; the % refers to the signal ratio; further: potency means the concentration at half of the fitted maximal effect)
Procedure, shortened: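 Screening used a GripTite HEK293T line with PR-responsive UAS-beta-lactamase. Cells were challenged with compound in the presence of 1 nM R5020 final for 16 hr at 37C; B/G FRET substrate, 2 hr room temperature, fluorescence.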

[3] = qHTS assay to identify small molecule antagonists of the progesterone receptor (PR) signaling pathway - cell viability counter screen (AID 1346798); further: series mostly up to about 92 µM; nearly all actives have a fitted effect of over 50% in size
Procedure, shortened: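 Measures cytotoxicity in parallel with the PR antagonist reporter read: HEK293T PR-UAS-bla cells get compound and R5020 for 16 hr, and remaining viable cells are quantified by CellTiter-Glo luminescence.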

[4] = qHTS assay to identify small molecule agonists of the progesterone receptor (PR) signaling pathway - cell viability counter screen (AID 1346799; calls by dose curve; further: nearly all actives have a fitted effect of over 45% in size)
Procedure, shortened: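 Using the same plates as the PR reporter screen, HEK293T PR-UAS-bla cells received compounds for 16 hr at 37C and were then lysed with CellTiter-Glo; luminescence was read 30 min later at room temperature.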

[5] = qHTS assay to identify small molecule antagonists of the TGF-beta/Smad signaling pathway - cell viability counter screen (AID 1346824); further: nearly all actives have a fitted effect of over 50% in size
Procedure, shortened: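 SBE-bla HEK 293T cells were plated overnight at 37 C, then given compounds in DMSO plus TGF-beta1 (added as 0.25 ng/mL solution) for 5 hr. After the bla read, CellTiter-Glo was added to the same wells and luminescence read after 30 min at room temperature.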

[6] = qHTS assay to identify small molecule agonists of the TGF-beta/Smad signaling pathway - cell viability counter screen (AID 1346829); further: top concentration of the series differs between compounds; nearly all actives have a fitted effect of over 45% in size
Procedure, shortened: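 Here the cytotoxicity of library compounds is measured in SBE-bla HEK 293T cells treated for 5 hr, using CellTiter-Glo added to wells already read for the beta-lactamase reporter.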

[7] = qHTS assay to identify small molecule agonists of the TGF-beta/Smad signaling pathway (AID 1346859; active means well fitted activation curve with a large enough effect in the signal ratio in the repeat runs, not every such curve was filed as active; the % refers to the signal ratio; further: series mostly up to about 77 µM)
Procedure, shortened: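 Beta-lactamase reporter activity downstream of Smad binding elements was measured in stably transfected HEK 293T cells; compounds were incubated for 5 hr, substrate for 2 hr at room temperature.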

[8] = target: Thyrotropin-releasing hormone receptor (Homo sapiens) (UniProt P34981); assay: qHTS assay to identify small molecule antagonists of the thyrotropin-releasing hormone receptor (TRHR) signaling pathway (AID 1346877; active means well fitted inhibition curve with a large enough effect in the repeat runs, not every such curve was filed as active; further: series mostly up to about 51 µM)
Procedure, shortened: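 Intracellular calcium fluorescence, read kinetically every second over 3 min, reports TRH-evoked signalling in HEK293 cells carrying TRHR. Test compounds were added 5 min ahead of a 1 nM TRH challenge.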

[9] = target: Thyrotropin-releasing hormone receptor (Homo sapiens) (UniProt P34981); assay: qHTS assay to identify small molecule agonists of the thyrotropin-releasing hormone receptor (TRHR) signaling pathway (AID 1346891; calls by dose curve;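 further: HEK293 cells expressing TRHR with calcium dye readout; series mostly up to about 58 µM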)
Procedure, shortened: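 Overnight-plated (18 h, 37 °C, 5% CO2) TRHR-Hek293 cells; 2 h calcium dye at 37 °C; compound in DMSO; 3-min kinetic fluorescence read.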

[10] = Human pregnane X receptor (PXR) small molecule agonists, qHTS cell viability counter screen (AID 1346977); further: nearly all actives have a fitted effect of over 50% in size; further: potency means the concentration at half of the fitted maximal effect
Procedure, shortened: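 After a 5hr pre-incubation, PXR-Luc HepG2 cells received compounds plus positive control in DMSO and were kept 24hr at 37C. Cell viability was quantified by fluorescence from CellTiter-Fluor added for the final hour.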
On the % scale 0 is the no-effect control and ±100 the full control effect.

Sequence of Thyrotropin-releasing hormone receptor (Homo sapiens) (P34981 whole entry, looked up): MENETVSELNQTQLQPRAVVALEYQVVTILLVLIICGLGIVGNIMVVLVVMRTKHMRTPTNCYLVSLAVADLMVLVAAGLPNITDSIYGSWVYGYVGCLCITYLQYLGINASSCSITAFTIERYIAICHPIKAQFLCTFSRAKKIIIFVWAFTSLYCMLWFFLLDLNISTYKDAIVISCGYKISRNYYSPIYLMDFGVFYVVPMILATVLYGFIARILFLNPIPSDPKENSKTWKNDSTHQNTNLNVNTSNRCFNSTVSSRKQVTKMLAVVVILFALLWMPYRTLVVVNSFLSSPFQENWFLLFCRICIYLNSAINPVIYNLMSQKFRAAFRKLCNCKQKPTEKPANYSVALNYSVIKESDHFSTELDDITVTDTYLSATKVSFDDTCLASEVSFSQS
Sequence of Progesterone receptor (Homo sapiens) (P06401 whole entry, looked up): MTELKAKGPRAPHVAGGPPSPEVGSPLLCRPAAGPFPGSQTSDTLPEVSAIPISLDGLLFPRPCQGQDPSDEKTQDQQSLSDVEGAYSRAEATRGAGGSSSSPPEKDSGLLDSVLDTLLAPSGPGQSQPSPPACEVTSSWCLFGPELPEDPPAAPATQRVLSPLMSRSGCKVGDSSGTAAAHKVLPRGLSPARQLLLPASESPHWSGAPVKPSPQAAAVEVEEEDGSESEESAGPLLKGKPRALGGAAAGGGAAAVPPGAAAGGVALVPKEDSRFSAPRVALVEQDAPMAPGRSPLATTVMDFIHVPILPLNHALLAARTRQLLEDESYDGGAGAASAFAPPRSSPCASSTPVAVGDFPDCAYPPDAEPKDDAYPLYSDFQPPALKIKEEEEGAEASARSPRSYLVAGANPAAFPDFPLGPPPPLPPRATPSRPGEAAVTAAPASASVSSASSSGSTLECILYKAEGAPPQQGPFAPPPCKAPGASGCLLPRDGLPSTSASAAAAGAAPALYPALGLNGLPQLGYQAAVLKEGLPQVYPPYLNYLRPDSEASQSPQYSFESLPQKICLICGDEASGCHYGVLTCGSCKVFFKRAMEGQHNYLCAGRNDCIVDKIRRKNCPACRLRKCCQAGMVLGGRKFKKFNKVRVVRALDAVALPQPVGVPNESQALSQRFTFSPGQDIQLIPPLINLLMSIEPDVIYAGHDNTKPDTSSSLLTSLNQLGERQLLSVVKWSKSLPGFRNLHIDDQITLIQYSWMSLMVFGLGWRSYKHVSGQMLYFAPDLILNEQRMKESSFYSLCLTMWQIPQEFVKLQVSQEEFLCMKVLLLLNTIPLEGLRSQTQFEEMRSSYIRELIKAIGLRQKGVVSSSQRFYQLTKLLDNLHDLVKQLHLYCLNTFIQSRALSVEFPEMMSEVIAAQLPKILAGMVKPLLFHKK

CC(CCc1ccc2c(c1)OCO2)NN (stereo not given)
inactive: Potency [1] | Potency [2] | Potency [3] | Potency [4] | outcome [5] | outcome [6] | outcome [7] | outcome [8] | Potency [9] | Potency [10]

CCOC(=O)OCC
inactive: Potency [1] | Potency [2] | Potency [3] | Potency [4] | outcome [5] | outcome [6] | outcome [7] | outcome [8] | Potency [9] | Potency [10]

CCCCCCCCCOC(C)=O
inactive: Potency [1] | Potency [2] | Potency [3] | Potency [4] | outcome [5] | outcome [6] | outcome [7]

OC(CCCN1CCCCC1)(c1ccccc1)c1ccccc1
inactive: Potency [1] | Potency [2] | Potency [3] | Potency [4] | outcome [5] | outcome [6] | outcome [7] | outcome [8] | Potency [9]

O=C(O)c1snc(Cl)c1Cl
inactive: Potency [1] | Potency [2] | Potency [3] | Potency [4] | outcome [5] | outcome [6] | outcome [7] | outcome [8] | Potency [9] | Potency [10]

CCCCC(CC)CNCC(CC)CCCC (stereo not given)
inactive: Potency [1] | Potency [2] | Potency [3] | Potency [4] | outcome [5] | outcome [6] | outcome [7] | outcome [8] | Potency [9] | Potency [10]

CCCCCCOC(=O)CCCCCCCC(=O)OCCCCCC
inactive: Potency [1] | Potency [2] | Potency [3] | Potency [4] | outcome [5] | outcome [6] | outcome [7] | outcome [8] | Potency [9] | Potency [10]

N#C[C@@H]1C[C@@H]2C[C@@H]2N1C(=O)[C@@H](N)C12CC3CC(CC(O)(C3)C1)C2
inactive: Potency [1] | Potency [2] | Potency [3] | Potency [4] | outcome [5] | outcome [6] | outcome [7] | Potency [10]

C=CCCCCCCCCCCCCCCCC
active: Potency [1] 0.733 µM
inactive: activity change, negative = inhibition [2] 15.4% [at 8.39 µM] | activity change, negative = cytotoxicity [3] 4.23% [at 8.39 µM] | activity change, negative = cytotoxicity [4] 14.5% [at 8.39 µM] | viability change, negative = cytotoxic [5] 2.26% [at 6.97 µM] | activity change, negative = cytotoxicity [6] 3.28% [at 6.97 µM] | activation [7] 2.93% [at 6.97 µM] | activity change, negative = cytotoxicity [10] 0.0327% [at 8.39 µM]

CC(N)CN (stereo not given)
inactive: Potency [1] | Potency [2] | Potency [3] | Potency [4] | outcome [5] | outcome [6] | outcome [7] | outcome [8] | Potency [9] | Potency [10]

Nc1ccc(S(=O)(=O)O)cc1
inactive: Potency [1] | Potency [2] | Potency [3] | Potency [4] | outcome [5] | outcome [6] | outcome [7] | outcome [8] | Potency [9]

Nc1nccs1
inactive: Potency [1] | Potency [2] | Potency [3] | Potency [4] | outcome [5] | outcome [6] | outcome [7] | outcome [8] | Potency [9]

CC(=O)CC(c1ccc([N+](=O)[O-])cc1)c1c(O)c2ccccc2oc1=O (stereo not given)
inactive: Potency [1] | Potency [2] | Potency [3] | Potency [4] | outcome [5] | outcome [6] | outcome [7] | Potency [10]

ON(Cc1ccccc1)Cc1ccccc1
inactive: Potency [1] | Potency [2] | Potency [3] | Potency [4] | outcome [5] | outcome [6] | outcome [7] | outcome [8] | Potency [9]

Cc1oncc1C(=O)Nc1ccc(C(F)(F)F)cc1
active: Potency [2] 61.1 µM
inactive: Potency [1] | Potency [3] | Potency [4] | outcome [5] | outcome [6] | outcome [7] | Potency [10]

COc1ccccc1N=Nc1c(S(=O)(=O)O)cc2cc(S(=O)(=O)O)cc(NC(C)=O)c2c1O
active: Potency [10] 22.9 µM
inactive: Potency [1] | Potency [2] | Potency [3] | outcome [5] | outcome [6] | outcome [7] | outcome [8] | Potency [9]

CCOC(=O)c1ccccc1OC
inactive: Potency [1] | Potency [2] | Potency [3] | Potency [4] | outcome [5] | outcome [7] | outcome [8] | Potency [9] | Potency [10]

CCN(Cc1cccc(S(=O)(=O)O)c1)c1ccc(C(=C2C=CC(=[N+](CC)Cc3cccc(S(=O)(=O)[O-])c3)C=C2)c2ccccc2)cc1
inactive: Potency [1] | Potency [2] | Potency [3] | Potency [4] | outcome [5] | outcome [7] | outcome [8] | Potency [9] | Potency [10]

CC(C)CCCCCOC(=O)CCCCC(=O)OCCCCCC(C)C
inactive: Potency [1] | Potency [2] | Potency [3] | outcome [5] | outcome [6] | outcome [7] | outcome [8] | Potency [9] | Potency [10]

O=C(CCC1CCN(Cc2ccccc2)CC1)c1ccc2c(c1)NCCCC2
inactive: Potency [1] | Potency [2] | Potency [3] | outcome [5] | outcome [6] | outcome [7] | outcome [8] | Potency [9]

OCC1CC=CCC1 (stereo not given)
inactive: Potency [1] | Potency [2] | Potency [3] | outcome [5] | outcome [6] | outcome [7] | Potency [10]

CN(C(=O)C(Cl)Cl)c1ccc(OC(=O)c2ccco2)cc1
inactive: Potency [1] | Potency [2] | Potency [3] | outcome [5] | outcome [6] | outcome [7] | outcome [8] | Potency [9] | Potency [10]

Cc1cc(C(=C2C=CC(=Nc3ccc(S(=O)(=O)O)cc3S(=O)(=O)O)C=C2)c2ccc(Nc3ccc(S(=O)(=O)O)cc3)cc2)ccc1N
inactive: Potency [1] | Potency [2] | Potency [3] | outcome [5] | outcome [6] | outcome [7] | outcome [8] | Potency [9] | Potency [10]

CC1(C)C(=O)N(Br)C(=O)N1Cl
inactive: Potency [1] | Potency [2] | Potency [3] | Potency [4] | outcome [5] | outcome [7] | outcome [8] | Potency [9] | Potency [10]

CCn1nc(C)c2c1C(=O)NCC(c1ccc(O)cc1)=N2
inactive: Potency [1] | Potency [2] | Potency [3] | outcome [5] | outcome [6] | outcome [7] | Potency [10]
